Here are results for five compounds from PubChem BioAssay (EPA / NIEHS).

As a reminder, the AC50 is the midpoint of the concentration-response curve, whichever way the signal moves.

Each structure is given as a SMILES string. Where “and” joins values, the source holds several entries; their conditions need not be identical. Identical values can stand only once. A structure can be active in one record and inactive in another. Calls of active or inactive are those of the source. How the source made its calls: active means hit-call score of the fitted dose curve at least 0.9, where 1 is the maximum; inactive means score below 0.9.

Read-out in assay [1]: Vascular endothelial growth factor receptor 2 (Homo sapiens) (UniProt P35968)
Kind of assay: BSK_4H_VEGFRII: BioMAP Diversity Plus: 4H Assay for Vascular endothelial growth factor receptor 2 (VEGFR2) Biomarker Activity (AID 2283031).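 On AC50: cell-surface VEGFR2 protein level quantified by ELISA.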 Particulars: primary human endothelial cells (HUVEC); actives raise or lower the signal. The gist of the method:
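In this multiplexed HUVEC system, biomarker ELISA was performed after 24 h chemical exposure. Parallel SRB staining (TCA fixation, 560 nm) tracked cytotoxicity; DMSO served as baseline.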

Read-out in assay [2]: Human Leukocyte Antigen - DR isotype (HLADR), HLA-DRA (gene 3122)
Kind of assay: BSK_BE3C_HLADR: BioMAP Diversity Plus: BE3C Assay for Human Leukocyte Antigen - DR isotype (HLADR) Biomarker Activity (AID 2283032). Particulars: primary human bronchial epithelial cells; actives raise or lower the signal. An outline of the steps:
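Chemicals are dosed onto BE3C bronchial epithelial cultures of human origin and left 24 h. HLA-DR is then measured by ELISA, and the endpoint is fitted in both directions using DMSO as the activity baseline.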

Read-out in assay [3]: Vascular cell adhesion molecule 1 (VCAM1), VCAM1 (gene 7412)
Kind of assay: BSK_4H_VCAM1: BioMAP Diversity Plus: 4H Assay for Vascular cell adhesion molecule 1 (VCAM1) Biomarker Activity (AID 2283033).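 On outcome: cell-surface VCAM-1 protein measured by ELISA.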 The settings on record: primary human endothelial cells (HUVEC); actives raise or lower the signal. An outline of the steps:
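Chemicals are added to primary human umbilical vein endothelial cells. After 24 h, VCAM-1 levels are measured by ELISA. Values come from bidirectional fitting referenced to DMSO.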

Read-out in assay [4]: Interferon-gamma inducible Protein 10 (IP10), CXCL10 (gene 3627)
Kind of assay: BSK_BE3C_IP10: BioMAP Diversity Plus: BE3C Assay for Interferon-gamma inducible Protein 10 (IP10) Biomarker Activity (AID 2283034). The settings on record: primary human bronchial epithelial cells; actives raise or lower the signal. An outline of the steps:
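IP-10 quantified by ELISA serves as the endpoint. Cells: primary human bronchial epithelium, read 24 h after compound addition. Activity is derived by bidirectional fitting with DMSO as negative control.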

Read-out in assay [5]: Monokine induced gamma interferon (MIG), CXCL9 (gene 4283)
The assay is described as follows: BSK_BE3C_MIG: BioMAP Diversity Plus: BE3C Assay for Monokine induced gamma interferon (MIG) Biomarker Activity (AID 2283035).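 On outcome: MIG protein measured by ELISA in BE3C cultures after 24 h of dosing.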 Particulars: primary human bronchial epithelial cells; actives raise or lower the signal. An outline of the steps:
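ELISA quantified MIG after 24 h exposure of primary bronchial epithelial cultures, analysed in both directions relative to DMSO. Cytotoxicity tracked in parallel cultures by sulforhodamine B staining.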

Read-out in assay [6]: Transforming growth factor beta 1 (TGFb1), TGFB1 (gene 7040)
Kind of assay: BSK_BE3C_TGFb1: BioMAP Diversity Plus: BE3C Assay for Transforming growth factor beta 1 (TGFb1) Biomarker Activity (AID 2283036;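 on outcome: TGF-b1 protein level measured by ELISA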). The settings on record: primary human bronchial epithelial cells; actives raise or lower the signal. The gist of the method:
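Bronchial epithelial primary cells are treated with test chemical, then TGF-b1 is quantified by ELISA after 24 hours. Values derive from bidirectional fitting against DMSO, with cytotoxicity checked by SRB staining in parallel cultures.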

Read-out in assay [7]: Plasminogen activator inhibitor-1 (PAI1), SERPINE1 (gene 5054)
The assay is described as follows: BSK_BE3C_PAI1: BioMAP Diversity Plus: BE3C Assay for Plasminogen activator inhibitor-1 (PAI1) Biomarker Activity (AID 2283037). Particulars: primary human bronchial epithelial cells; actives raise or lower the signal. The gist of the method: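 Values derive from bidirectional fitting against DMSO baseline of PAI-1 levels, measured by ELISA in human bronchial epithelial cells 24 h after compound addition.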

Read-out in assay [8]: urokinase plasminogen activator (uPA), PLAU (gene 5328)
The assay is described as follows: BSK_BE3C_uPA: BioMAP Diversity Plus: BE3C Assay for urokinase plasminogen activator (uPA) Biomarker Activity (AID 2283038).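 On outcome: uPA protein level quantified by ELISA in cell cultures; uPA read one day after compound addition.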 The settings on record: primary human bronchial epithelial cells; actives raise or lower the signal. The gist of the method: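 Using confluent primary human lung bronchial epithelial cultures, we dosed chemicals, waited 24 h, then ran a uPA ELISA, fitting bidirectionally against DMSO.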

Read-out in assay [9]: Urokinase-type plasminogen activator receptor (uPAR), PLAUR (gene 5329)
The assay is described as follows: BSK_BE3C_uPAR: BioMAP Diversity Plus: BE3C Assay for Urokinase-type plasminogen activator receptor (uPAR) Biomarker Activity (AID 2283039).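 On outcome: uPAR protein level measured by ELISA on the cells; cells exposed to compound for one day before measurement.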 Particulars: primary human bronchial epithelial cells; actives raise or lower the signal. An outline of the steps: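 Steps: dose human primary bronchial epithelial cells, incubate 24 h, measure uPAR by ELISA, then fit gain- or loss-of-signal response bidirectionally relative to DMSO.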

Read-out in assay [10]: Interleukin-6 (IL6), IL6 (gene 3569)
Kind of assay: BSK_CASM3C_IL6: BioMAP Diversity Plus: CASM3C Assay for Interleukin-6 (IL6) Biomarker Activity for (AID 2283040). The settings on record: primary human coronary artery smooth muscle cells; actives raise or lower the signal.

Read-out in assay [11]: Tissue plasminogen activator (tPA), PLAT (gene 5327)
Kind of assay: BSK_BE3C_tPA: BioMAP Diversity Plus: BE3C Assay for Tissue plasminogen activator (tPA) Biomarker Activity (AID 2283041).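 On outcome: tPA level quantified by ELISA one day after compound addition.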 Particulars: primary human bronchial epithelial cells; actives raise or lower the signal. An outline of the steps: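 Gain- or loss-of-signal in tPA, measured by ELISA, derived by bidirectional fitting against DMSO. Cells: human primary bronchial epithelial; read at 24 h after chemical dosing.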

Read-out in assay [12]: Interleukin-8 (IL8), CXCL8 (gene 3576)
Kind of assay: BSK_CASM3C_IL8: BioMAP Diversity Plus: CASM3C Assay for Interleukin-8 (IL8) Biomarker Activity (AID 2283042).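 Further: IL-8 protein level quantified by ELISA.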 Particulars: primary human coronary artery smooth muscle cells; actives raise or lower the signal.

Read-out in assay [13]: Human Leukocyte Antigen - DR isotype (HLADR), HLA-DRA (gene 3122)
Kind of assay: BSK_CASM3C_HLADR: BioMAP Diversity Plus: CASM3C Assay for Human Leukocyte Antigen - DR isotype (HLADR) Biomarker Activity (AID 2283043).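 Further: cell-surface HLA-DR protein level quantified by ELISA.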 The settings on record: primary human coronary artery smooth muscle cells; actives raise or lower the signal.

Read-out in assay [14]: Macrophage colony-stimulating factor (MCSF), CSF1 (gene 1435)
Kind of assay: BSK_CASM3C_MCSF: BioMAP Diversity Plus: CASM3C Assay for Macrophage colony-stimulating factor (MCSF) Biomarker Activity (AID 2283044).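 Further: M-CSF protein amount quantified by ELISA after 24 h exposure.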 Particulars: primary human coronary artery smooth muscle cells; actives raise or lower the signal.

Read-out in assay [15]: Low-density lipoprotein receptor (LDLR), LDLR (gene 3949)
Kind of assay: BSK_CASM3C_LDLR: BioMAP Diversity Plus: CASM3C Assay for Low-density lipoprotein receptor (LDLR) Biomarker Activity (AID 2283045).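 Further: LDLR protein level on the cell surface quantified by ELISA.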 Particulars: primary human coronary artery smooth muscle cells; actives raise or lower the signal.

Read-out in assay [16]: Monocyte Chemoattractant Protein-1 (MCP1), CCL2 (gene 6347)
Kind of assay: BSK_CASM3C_MCP1: BioMAP Diversity Plus: CASM3C Assay for Monocyte Chemoattractant Protein-1 (MCP1) Biomarker Activity (AID 2283046).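 Further: MCP-1 level quantified by ELISA 24 h after dosing.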 Particulars: primary human coronary artery smooth muscle cells; actives raise or lower the signal.

The nature of assay [17]: BSK_CASM3C_Proliferation: Cell Proliferation Assessment in the BioMAP Diversity Plus: CASM3C Assay (AID 2283047).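 Further: sulforhodamine B total protein stain as relative cell number at 560 nm; sub-confluent cells exposed 48 h before staining; fitted both ways against DMSO so gain or loss of cell number.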 Particulars: primary human coronary artery smooth muscle cells.
Read-out in assay [18]: Monokine induced gamma interferon (MIG), CXCL9 (gene 4283)
The assay is described as follows: BSK_CASM3C_MIG: BioMAP Diversity Plus: CASM3C Assay for Monokine induced gamma interferon (MIG) Biomarker Activity (AID 2283048).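 Further: MIG protein level measured by ELISA.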 Particulars: primary human coronary artery smooth muscle cells; actives raise or lower the signal.

Read-out in assay [19]: serum amyloid A (SAA), SAA1 (gene 6288)
The assay is described as follows: BSK_CASM3C_SAA: BioMAP Diversity Plus: CASM3C Assay for serum amyloid A (SAA) Biomarker Activity (AID 2283049).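 Further: SAA protein level quantified by ELISA.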 The settings on record: primary human coronary artery smooth muscle cells; actives raise or lower the signal.

A short description of assay [20]: BSK_CASM3C_SRB: Viability Assessment in the BioMAP Diversity Plus: CASM3C Assay (AID 2283050).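 Further: total protein by SRB staining as cytotoxicity measure in parallel cultures.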 The settings on record: primary human coronary artery smooth muscle cells.

As for `C=CC(=O)NCNC(=O)C=C`, the result in assay [1], in [2], in assay [3], in assay [4], in assay [5] and in assay [6] was inactive. For the same compound, the outcome in assay [7], in assay [8], in assay [9], in [10], in assay [11] and in [12] was inactive. Also, the result in assay [13], in [14], in assay [15], in assay [16], in assay [17] and in [18] was inactive. For the same compound, the outcome in assay [19] and in assay [20] was inactive.
For `NS(=O)(=O)C(F)(F)C(F)(F)C(F)(F)C(F)(F)C(F)(F)C(F)(F)C(F)(F)C(F)(F)F`, the AC50 in assay [1] was 28.5 µM (active) and 30 µM (active); in assay [2], 5.61 µM (active) and 37.8 µM (active) and 37.6 µM (active); in assay [3] it was 32.1 µM (active) and 50.1 µM (active) and 46 µM (active); in assay [4], 10.2 µM (active) and 27 µM (active) and 23.1 µM (active); in [5] it was 58.2 µM (active) and 54.8 µM (active); in assay [6], 10.5 µM (active). Besides, the AC50 is 10.4 µM (active) and 17.1 µM (active) and 15.5 µM (active) in assay [7]; 47.3 µM (active) and 55.1 µM (active) in assay [8]; 51.1 µM (active) and 54.9 µM (active) in assay [9]; 45.5 µM (active) and 37 µM (active) in assay [11]; 26.2 µM (active) and 46.2 µM (active) in [13]; 31.3 µM (active) and 49 µM (active) in [14]. Moreover, the AC50 in [15] is 44.3 µM (active); in assay [16] it was 30 µM (active); in [17], 54.4 µM (active) and 50.9 µM (active); in assay [18] it was 39.8 µM (active); in assay [19] it was 46.8 µM (active); in [20], 31.8 µM (active) and 45.5 µM (active) and 49.3 µM (active). The result in assay [1], in assay [5], in assay [8], in [9], in assay [10] and in assay [11] was inactive. The outcome in [12], in assay [13], in assay [14], in assay [15], in [16] and in [17] was inactive. Moreover, the outcome in assay [18] and in assay [19] was inactive.
`Clc1ccc(C(Cl)(Cl)Cl)cc1`: the result in assay [1], in assay [2], in assay [3], in assay [4], in [5] and in [6] was inactive. In addition, the outcome in assay [7], in assay [8], in assay [9], in assay [10], in assay [11] and in assay [12] was inactive. The result in assay [13], in assay [14], in [15], in assay [16], in [17] and in assay [18] was inactive. Moreover, the result in assay [19] and in [20] was inactive.
As to `ClC1=C(Cl)[C@]2(Cl)[C@@H]3[C@@H](Cl)[C@H]4O[C@H]4[C@@H]3C1(Cl)C2(Cl)Cl`, the outcome in [1], in assay [2], in [3], in assay [4], in [5] and in assay [6] was inactive. Further, the outcome in assay [7], in assay [8], in assay [9], in assay [10], in [11] and in [12] was inactive. Besides, the outcome in assay [13], in assay [14], in [15], in assay [16], in [18] and in [19] was inactive. Further, the outcome in assay [20] was inactive. For the same compound, in assay [17], the AC50 is 12.3 µM (active).
Regarding `CCSC(=O)N(CC)C1CCCCC1`, the outcome in assay [1], in [2], in [3], in assay [4], in assay [5] and in assay [6] was inactive. The result in assay [7], in [8], in assay [9], in [10], in [11] and in assay [12] was inactive. The result in [13], in assay [14], in assay [15], in assay [16], in assay [17] and in assay [18] was inactive. In addition, the result in assay [19] and in [20] was inactive.
